SARS PLpro yeast: qHTS of Yeast-based Assay for SARS-CoV PLP; Potency, µM (series often up to 32.9 µM), for inactives: at the highest dose activity, positive = growth rescue, most hits filed as activators; S. cerevisiae expressing SARS-CoV PLpro, growth rescue; AID 485353, 2010; hit rate 0.19% among 330,000; calls by dose curve; note: 0% is about no effect; nearly all actives have a fitted effect of over 55% in size
LmPK inhibitor: qHTS Assay for Inhibitors of Leishmania Mexicana Pyruvate Kinase (LmPK) | Q27686 | Potency, µM (top dose mostly 57.5 µM), without a hit: at the highest dose activity change, negative = inhibition, most hits filed as inhibitors | hit rate 0.37% among 290,000 | purified LmPK, Kinase-Glo ATP luminescence, 1 h; note: % is set by controls: 0 for no effect and ±100 for the full control effect
Target sequence (Q27686 whole entry, looked up): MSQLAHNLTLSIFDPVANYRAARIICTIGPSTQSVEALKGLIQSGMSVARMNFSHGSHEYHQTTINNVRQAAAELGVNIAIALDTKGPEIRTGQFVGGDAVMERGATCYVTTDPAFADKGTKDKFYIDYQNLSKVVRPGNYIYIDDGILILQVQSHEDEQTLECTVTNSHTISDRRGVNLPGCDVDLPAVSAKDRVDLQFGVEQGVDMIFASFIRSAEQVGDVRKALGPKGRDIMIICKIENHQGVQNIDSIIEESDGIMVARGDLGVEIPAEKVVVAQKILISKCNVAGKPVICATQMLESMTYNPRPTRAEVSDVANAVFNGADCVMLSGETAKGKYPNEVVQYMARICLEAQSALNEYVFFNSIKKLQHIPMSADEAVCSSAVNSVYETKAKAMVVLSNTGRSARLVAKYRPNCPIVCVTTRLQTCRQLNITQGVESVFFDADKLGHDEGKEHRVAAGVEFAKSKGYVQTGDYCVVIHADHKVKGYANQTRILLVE
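qHTS format; LmPK 0.1 nM; substrates PEP 0.5 mM and ADP 0.1 mM. One-hour room-temperature incubation, then coupled luciferase luminescence; 0.5 nM enzyme wells mark activation.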
Giardia FBPA inh: qHTS Assay for Inhibitors of Fructose-1,6-bisphosphate Aldolase from Giardia Lamblia | hit rate 0.71% among 290,000 | Potency, µM (series often up to 59.6 µM), without a hit: at the top dose activity, negative = inhibition, usual class: inhibitors | purified Giardia FBPA; note: % is set by controls: 0 for no effect and ±100 for the full control effect; nearly all actives have a fitted effect of over 55% in size
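40 nM FBPA preincubated 10 min at RT with compound (up to 57.5 uM final), then substrate plus GAPDH/TPI/NAD/arsenate coupling and diaphorase/resazurin added. Fluorescence read after 20 min at RT, 525/598 nm.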
RE007 growth inh: qHTS Assay for Inhibitors of the HIV-1 protein Vpr. AID 651644, 2012. hit rate 0.21% among 360,000. S. pombe RE007 Vpr strain, BacTiter-Glo ATP luminescence, 24 h. Potency, µM (highest dose often 92.2 µM), without a hit: top-dose activity change, negative = less growth, usual class: inhibitors; active = well fitted falling curve with a large enough effect; inconclusive = small, poorly fitted or top-dose-only effect; inactive = no such curve, though single readings can be large or run the other way; note: % is set by controls: 0 for no effect and ±100 for the full control effect; nearly all actives have a fitted effect of over 50% in size
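Fission yeast strain RE007, carrying one chromosomally integrated HIV-1 vpr copy, was seeded at OD 0.01 in PMG+AL medium with 23 nL pinned compound. After 24 h at 30 °C and 99% humidity, viability was read by BacTiter-Glo luminescence.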
TbPYK inhibitor: qHTS of Trypanosoma Brucei Inhibitors; pyruvate kinase (Trypanosoma brucei), Q57TT1; TbPYK enzyme, Kinase-Glo Plus ATP luminescence, 45 min; Potency, µM (titrated, usually from 76.8 µM), for the others: top-dose activity, negative = inhibition, most hits filed as inhibitors; hit rate 0.12% among 410,000; note: % is set by controls: 0 for no effect and ±100 for the full control effect; nearly all actives have a fitted effect of over 50% in size
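Activity of T. brucei pyruvate kinase was followed by Kinase-Glo Plus luminescence after the enzyme reacted 45 min at room temperature with 130 uM ADP (final) and substrate. Test compounds were added before ADP at multiple concentrations.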
* marks the source's active call; other numbers are inactive results; u = inconclusive; x = no result shown; [ ] = another dose, or the depositor's remark. Most compounds without a hit are left out; they make up all but 1.1% or so of the library. Unless noted, calls come from the whole dose curve; as a rule, active = well fitted curve in the direction sought with a large enough effect; inconclusive = small, poorly fitted or top-dose-only effect, or another doubt; inactive = no such curve, though single readings can be large; an effect the other way counts as inactive or inconclusive. Potency is the fitted concentration of half-maximal effect.

SMILES	SARS PLpro yeast	LmPK inhibitor	Giardia FBPA inh	RE007 growth inh	TbPYK inhibitor
Cc1cc(NCc2ccccn2)n2ncc(-c3ccccc3)c2n1	-2.5%	2.6%	-10.0%	u	1.5%
c1cnc2cc3c(cc2n1)[C@@H]1CNC[C@@H]3C1	x	x	x	x	-3.4%
CCn1nnc(-c2ccccc2NS(=O)(=O)c2ccc(S(=O)(=O)N3CCCCCC3)cc2)n1	-7.1%	1.1%	-16.8%	-2.9%	0.5%
CN=c1scc(C)n1/N=C/c1ccc(O)c(O)c1O	-11.0%	u	3.15µM*	u	u
CCCCCCCCCCCCCCCCn1cc[n+](CC(C)=O)c1	1.3%	2.6%	1.8%	31.6µM*	-3.7%
N#C/C(=C\c1ccc(-c2cccc(Cl)c2)o1)C(=O)Nc1cccc(C(F)(F)F)c1	x	x	x	x	-3.7%
COC(=O)c1c(C)[nH]c(O)c1C=Nc1ccc(C#N)cc1	-0.7%	-0.2%	15.8µM*	11.1%	-9.1%
COc1ccc(CN(CCC#N)C(=S)NC(=O)c2ccccc2)cc1	17.5%	20µM*	x	15.7%	u
Cc1cccc(NC(=O)c2ccoc2C)n1	-10.2%	u	4.6%	-20.6%	-7.7%
CCn1c(-c2ccc(Cl)cc2)n[nH]c1=S	u	u	-1.8%	-9.2%	u
CCOC(=O)c1cccc(NC(=O)c2cc3c(=O)n(Cc4cccnc4)ccc3nc2C)c1	x	x	x	x	-6.1%
O=C1N=c2ccccc2=C1c1sc(=O)[nH]c1O	1.2%	10µM*	-1.7%	9.2%	u
O=[N+]([O-])c1ccc(Oc2ccc(N=C=S)cc2)cc1	x	x	x	x	0.4%
Cc1nc2ccc(Cl)cc2nc(C)/c1=N\O	-6.8%	1.4%	14.1µM*	-14.6%	0.5%
N#C/C(=C\c1ccc(O)c(O)c1)C(N)=S	x	x	14.1µM*	x	x
NC(=O)/C=C/C(=O)Nc1ccc(Cl)cc1	-33.1%	9.0%	3.7%	11.2µM*	1.1%
CC(=O)N1CCC(N(CCN2CCOCC2)C(=S)Nc2ccc(C)cc2C)CC1	8.9%	13.9%	-15.3%	-0.6%	2.0%
O=S(=O)(Nc1cc(Sc2cccc3cccnc23)c(O)c2ccccc12)c1ccc(F)cc1	-6.0%	-7.4%	1.12µM*	u	u
O=C1CC(N2CCN(c3ccccc3)CC2)C(=O)N1c1cccc(Br)c1 (stereo unspecified)	-23.3%	-3.2%	2.0%	u	-3.1%
COc1ccc(NC(=S)N(CCN2CCOCC2)C2CCN(C(C)=O)CC2)cc1Cl	-1.0%	0.9%	-18.9%	25.9%	-5.0%
S=c1[nH]cc(-c2ccccc2)n1-c1ccccc1Cl	16.8%	u	-8.4%	0.4%	0.0%
COc1cccc(NC(=O)Cn2c(=O)n(CCC(=O)NCc3ccccc3OC)c(=O)c3ccccc32)c1	x	x	x	x	-1.2%
O=C(NCCCN1CCN(c2cccc(Cl)c2)CC1)c1cnn(-c2ccc(F)cc2)c1-n1cccc1	x	x	x	x	5.0%
COC(=O)c1ccc2nc(-c3ccco3)c(Cc3ccc(OC)cc3C)n2c1	x	x	x	-2.8%	14.1µM*
Oc1ccc(/C=N/n2c3ccccc3c3ccccc32)cc1	-33.2%	6.6%	-4.5%	31.6µM*	4.7%
SMILES	SARS PLpro yeast	LmPK inhibitor	Giardia FBPA inh	RE007 growth inh	TbPYK inhibitor
O=C(/C=C\Nc1ccc2c(c1)OCO2)c1ccccn1	-16.9%	3.55µM*	-1.1%	-19.7%	-22.6%
O/N=C/c1ccccc1OCc1ccccc1Cl	-14.9%	1.2%	8.0%	44.7µM*	17.9%
N/C(=N\OC(=O)c1ccc2c(c1)OCO2)c1ccncc1	-5.9%	25.1µM*	2.0%	-19.2%	-3.7%
Cc1nn(S(=O)(=O)c2ccc(C(C)C)cc2)c(C)c1S(=O)(=O)N1CCCCCC1	x	x	x	x	-2.5%
Cc1sc2c3ccsc3ccc2[n+]1C	-25.4%	-8.5%	u	-12.2%	8.91µM*
O=C(O)c1ccc(N/N=C/c2ccc3nccnc3c2)cc1	-1.2%	15.8µM*	-1.0%	u	u
CCc1ccc(OCC(=O)Nc2cc(-c3ccc(C)cc3)no2)cc1	x	x	x	x	-8.8%
COc1ccc(N2C(=O)CC(N3CCC(O)(c4ccc(Br)cc4)CC3)C2=O)cc1 (stereo unspecified)	-47.9%	-1.0%	7.2%	31.6µM*	2.3%
COC(=O)CN(C)C1CC(=O)N(c2ccc(Cl)cc2)C1=O (stereo unspecified)	-36.3%	-5.2%	-6.5%	15.8µM*	1.1%
CC(C)(C)OC(=O)CN(Cc1ccc(Cl)cc1)Cc1ccc([N+](=O)[O-])s1	x	x	x	x	1.2%
NN1C(=O)/C(=C\c2ccco2)SC1=S	-2.8%	8.3%	6.29µM*	u	-8.2%
Cc1cc(N2C(=O)C=CC2=O)c([N+](=O)[O-])cc1C	-77.9%	u	-28.6%	u	28.2µM*
N#Cc1ccc(Oc2ccc(-c3nc4ccccc4nc3-c3ccccc3)cc2)cc1C#N	21.1%	-1.1%	1.0%	-7.1%	-3.0%
O=[N+]([O-])c1ccc(N/N=C/c2ccc(O)c(O)c2O)c(S(=O)(=O)N2CCOCC2)c1	5.5%	-17.5%	9.98µM*	-1.0%	u
CC(C)N=c1scc(-c2ccco2)n1/N=C/c1ccc(O)c(O)c1	-30.8%	1.7%	-18.6%	u	-19.0%
CCN(CC)c1ccc(N)cc1S(=O)(=O)Nc1ccc(OC)cc1	-0.1%	1.7%	-13.0%	-2.3%	-14.4%
O=C(NCc1ccc2c(c1)OCO2)c1ccncc1	15.8µM*	-0.4%	2.0%	-5.4%	-7.9%
COc1ccc(CNC(=O)Cc2c(C)c3cc4c(C)coc4c(C)c3oc2=O)cc1OC	x	x	x	x	3.7%
CC1=C(C)/C(=N\OS(=O)(=O)c2ccccc2)C=CC1=O	-49.7%	7.3%	4.46µM*	7.94µM*	2.3%
C/C(Cn1nnc([N+](=O)[O-])n1)=N\NC(=O)c1ccc(C)cc1	-2.9%	0.4%	u	-15.5%	2.8%
Cc1ccc(S(=O)(=O)O/N=C2\CCCc3ccccc32)cc1	-21.1%	-0.2%	u	5.5%	13.0%
C/C(=N\Nc1nc(N)cc(Cl)n1)c1cccc([N+](=O)[O-])c1	-0.9%	2.2%	-7.5%	3.0%	4.0%
O=C(COc1ccc(F)cc1)Nc1ccc2nc(SCC(=O)N3CCc4ccccc43)sc2c1	x	x	x	x	-2.4%
COc1cc(/C=C2/C(=O)CNC2=O)ccc1O	-1.5%	-3.6%	-28.4%	-3.6%	u
Cc1oc2ccc(O)c(CN(C)Cc3ccccc3)c2c1C(=O)Nc1cccc(C(F)(F)F)c1	x	x	x	x	0.6%
SMILES	SARS PLpro yeast	LmPK inhibitor	Giardia FBPA inh	RE007 growth inh	TbPYK inhibitor
Cc1oc2c(c1C(=O)c1ccccc1)C(=O)C(=O)c1ccccc1-2	-40.1%	3.3%	1.12µM*	u	-3.2%
Cc1ccc2cc(C)c(Sc3nnnn3-c3ccccc3)nc2c1	5.2%	1.7%	-19.8%	18.4%	0.7%
COc1ccc(CNc2nc(-c3ccc(N(C)C)cc3)nc3ccccc23)c(OC)c1	x	x	17.7µM*	x	x
Cc1ccc(C(=O)n2c(=S)nc3ccccn32)cc1	4.9%	14.1µM*	0.0%	x	x
COc1ccc(Cl)cc1NC(=O)CN1c2ccccc2S(=O)(=O)c2ccccc21	x	x	x	x	-8.8%
COc1ccc(/C=N/NC(=O)c2nn(-c3ccccc3)c(=O)c3c(N)scc23)cc1	2.2%	7.2%	2.51µM*	-17.1%	-10.3%
Cc1c([N+](=O)[O-])cc(N2C(=O)C=CC2=O)cc1[N+](=O)[O-]	x	x	x	-15.7%	25.1µM*
